# The supplement of paper PMC9877034
# Counter-ions that a name gives are not always drawn. The full ranking holds about 1,000 compounds; the median of “cFRET/donor change relative to DMSO, normalised to beta-lapachone positive control (supercomplex I-IV assembly)” is about 0.18, and the lowest 2% start at about -1. Only a selection was taken, and the lowest values are over-represented in it overall.
# Test system: C2C12 (NDUFB8-AcGFP / COX8A-DsRed-Monomer FRET reporter)
# Test: cFRET/donor change relative to DMSO, normalised to beta-lapachone positive control (supercomplex I-IV assembly) (fraction of beta-lapachone effect); higher = more respiratory supercomplex assembly
# Details: 40 µM; 24 h
# Description: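 Cells were treated with 40 uM compound for 24 h and imaged on an IN Cell Analyzer 6000. Corrected FRET was divided by donor signal (cFRET/donor) and measured in two replicate experiments. The score is (mean cFRET/donor of compound - mean DMSO) / (mean beta-lapachone 40 uM - mean DMSO). Compounds flagged for prominent cell death, abnormal morphology or decreased cell number were excluded.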
row,SMILES,cFRET/donor change
1,Cc1c2ccncc2c(C)c2c1[nH]c1ccccc12 [Ellipticine],-2.44
2,CN1CCC[C@@H]1Cc1c[nH]c2ccc(Nc3ncccc3[N+](=O)[O-])cc12,0.0254
3,C#CCN[C@H](C)Cc1ccccc1 [R-(-)-Desmethyldeprenyl hydrochloride],-0.331
4,NC(CCP(=O)(O)O)C(=O)O (racemic) [(±)-2-Amino-4-phosphonobutyric acid],0.0445
5,C[N+](C)(C)CC#CCOC(=O)Nc1cccc(Cl)c1,0.565
